# From PMC9911399, “Two distinct binding modes provide the RNA-binding protein RbFox with extraordinary sequence specificity”
# Changes are numbered by the printed parent chain; changes in the protein carry UniProt numbers. Over roughly 16,000 sequences, “ka relative to ugcaugu” has its median near 0.096; the highest 2% begin near 0.35. This is one part of a sample in which the highest values are shown more often than they occur.
# T1: RBFOX1 RRM RbFoxmut (Fox-RRM*) (Homo sapiens, UniProt Q9NWB1 109-208, R118D;E147R;N151S;E152T)
# T1 sequence: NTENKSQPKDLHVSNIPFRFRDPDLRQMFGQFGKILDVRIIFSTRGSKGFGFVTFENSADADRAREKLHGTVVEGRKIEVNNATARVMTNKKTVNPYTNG
# B1: UGGAAUG (DNA:RNA)
# RNA: GGGAGACCGGAAUUCAGAUUGUCCUGGAAUGUUAAAUCCCGUCGUAGCCACCA
# DNA 1: CAATCTGAATTCCGGTCTCCC
# DNA 2: TGGTGGCTACGACGGGATT
# B2: UCCUGGA (DNA:RNA)
# RNA: B1 RNA with G26C, G27C, A28U, A29G, U30G, G31A
# DNA 1: CAATCTGAATTCCGGTCTCCC
# DNA 2: TGGTGGCTACGACGGGATT
# B3: UGGAAUC (DNA:RNA)
# RNA: B1 RNA with G31C
# DNA 1: CAATCTGAATTCCGGTCTCCC
# DNA 2: TGGTGGCTACGACGGGATT
# B4: UGGAGUC (DNA:RNA)
# RNA: B1 RNA with A29G, G31C
# DNA 1: CAATCTGAATTCCGGTCTCCC
# DNA 2: TGGTGGCTACGACGGGATT
# B5: UGGGAUC (DNA:RNA)
# RNA: B1 RNA with A28G, G31C
# DNA 1: CAATCTGAATTCCGGTCTCCC
# DNA 2: TGGTGGCTACGACGGGATT
# B6: UGGAUUC (DNA:RNA)
# RNA: B1 RNA with A29U, G31C
# DNA 1: CAATCTGAATTCCGGTCTCCC
# DNA 2: TGGTGGCTACGACGGGATT
# B7: UGGAGAU (DNA:RNA)
# RNA: B1 RNA with A29G, U30A, G31U
# DNA 1: CAATCTGAATTCCGGTCTCCC
# DNA 2: TGGTGGCTACGACGGGATT
# B8: UGGAUUG (DNA:RNA)
# RNA: B1 RNA with A29U
# DNA 1: CAATCTGAATTCCGGTCTCCC
# DNA 2: TGGTGGCTACGACGGGATT
# B9: UGGAUCU (DNA:RNA)
# RNA: B1 RNA with A29U, U30C, G31U
# DNA 1: CAATCTGAATTCCGGTCTCCC
# DNA 2: TGGTGGCTACGACGGGATT
# B10: CCAGUUC (DNA:RNA)
# RNA: B1 RNA with U25C, G26C, G27A, A28G, A29U, G31C
# DNA 1: CAATCTGAATTCCGGTCTCCC
# DNA 2: TGGTGGCTACGACGGGATT
# B11: UCAGAGG (DNA:RNA)
# RNA: B1 RNA with G26C, G27A, A28G, U30G
# DNA 1: CAATCTGAATTCCGGTCTCCC
# DNA 2: TGGTGGCTACGACGGGATT
# B12: CCAUUUC (DNA:RNA)
# RNA: B1 RNA with U25C, G26C, G27A, A28U, A29U, G31C
# DNA 1: CAATCTGAATTCCGGTCTCCC
# DNA 2: TGGTGGCTACGACGGGATT
# B13: UGAUAGC (DNA:RNA)
# RNA: B1 RNA with G27A, A28U, U30G, G31C
# DNA 1: CAATCTGAATTCCGGTCTCCC
# DNA 2: TGGTGGCTACGACGGGATT
# B14: UAUAGUG (DNA:RNA)
# RNA: B1 RNA with G26A, G27U, A29G
# DNA 1: CAATCTGAATTCCGGTCTCCC
# DNA 2: TGGTGGCTACGACGGGATT
# B15: AGUGAUA (DNA:RNA)
# RNA: B1 RNA with U25A, G27U, A28G, G31A
# DNA 1: CAATCTGAATTCCGGTCTCCC
# DNA 2: TGGTGGCTACGACGGGATT
# B16: UAGGGUG (DNA:RNA)
# RNA: B1 RNA with G26A, A28G, A29G
# DNA 1: CAATCTGAATTCCGGTCTCCC
# DNA 2: TGGTGGCTACGACGGGATT
# B17: UCCACGA (DNA:RNA)
# RNA: B1 RNA with G26C, G27C, A29C, U30G, G31A
# DNA 1: CAATCTGAATTCCGGTCTCCC
# DNA 2: TGGTGGCTACGACGGGATT
# B18: CGAGCCU (DNA:RNA)
# RNA: B1 RNA with U25C, G27A, A28G, A29C, U30C, G31U
# DNA 1: CAATCTGAATTCCGGTCTCCC
# DNA 2: TGGTGGCTACGACGGGATT
# B19: CGGAUGA (DNA:RNA)
# RNA: B1 RNA with U25C, A29U, U30G, G31A
# DNA 1: CAATCTGAATTCCGGTCTCCC
# DNA 2: TGGTGGCTACGACGGGATT
# B20: UGGAUGA (DNA:RNA)
# RNA: B1 RNA with A29U, U30G, G31A
# DNA 1: CAATCTGAATTCCGGTCTCCC
# DNA 2: TGGTGGCTACGACGGGATT
# B21: UGAUGGA (DNA:RNA)
# RNA: B1 RNA with G27A, A28U, A29G, U30G, G31A
# DNA 1: CAATCTGAATTCCGGTCTCCC
# DNA 2: TGGTGGCTACGACGGGATT
# B22: GGGUGGA (DNA:RNA)
# RNA: B1 RNA with U25G, A28U, A29G, U30G, G31A
# DNA 1: CAATCTGAATTCCGGTCTCCC
# DNA 2: TGGTGGCTACGACGGGATT
# B23: AAAUCUG (DNA:RNA)
# RNA: B1 RNA with U25A, G26A, G27A, A28U, A29C
# DNA 1: CAATCTGAATTCCGGTCTCCC
# DNA 2: TGGTGGCTACGACGGGATT
# B24: UCACACA (DNA:RNA)
# RNA: B1 RNA with G26C, G27A, A28C, U30C, G31A
# DNA 1: CAATCTGAATTCCGGTCTCCC
# DNA 2: TGGTGGCTACGACGGGATT
# Biological target: T1, RBFOX1 RRM RbFoxmut (Fox-RRM*)
# Assay: EMSA; HiTS-Eq, 1 nM pool, 10 min; buffer printed only for the single-RNA assays: 10 mM Tris pH 7.5, 150 mM NaCl, 3.4 mM EDTA, 0.001% NP-40, 30 C
# Conditions: tags: His6 N-terminal (pET28a); label: 5' 32P
# Summary of the method: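 Relative association constants, normalised to the cognate motif, were derived by comparing read counts of each RNA species with those of the control reaction. The RNA sequenced was the free fraction, separated by 8% native PAGE after a 10 min equilibration in 50 µL of 1 nM 5′-radiolabelled RNA (7 randomized nucleotides) with increasing concentrations of purified wild-type or mutant RbFox RRM.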
row,Binder,binding signal
1,B1,1.66 KA relative to UGCAUGU
2,B2,0.0709 KA relative to UGCAUGU
3,B3,0.458 KA relative to UGCAUGU
4,B4,0.18 KA relative to UGCAUGU
5,B5,0.357 KA relative to UGCAUGU
6,B6,0.139 KA relative to UGCAUGU
7,B7,0.094 KA relative to UGCAUGU
8,B8,0.526 KA relative to UGCAUGU
9,B9,0.259 KA relative to UGCAUGU
10,B10,0.073 KA relative to UGCAUGU
11,B11,0.0974 KA relative to UGCAUGU
12,B12,0.0493 KA relative to UGCAUGU
13,B13,0.0858 KA relative to UGCAUGU
14,B14,0.137 KA relative to UGCAUGU
15,B15,0.133 KA relative to UGCAUGU
16,B16,0.149 KA relative to UGCAUGU
17,B17,0.0743 KA relative to UGCAUGU
18,B18,0.103 KA relative to UGCAUGU
19,B19,0.235 KA relative to UGCAUGU
20,B20,0.401 KA relative to UGCAUGU
21,B21,0.0611 KA relative to UGCAUGU
22,B22,0.0811 KA relative to UGCAUGU
23,B23,0.0533 KA relative to UGCAUGU
24,B24,0.0876 KA relative to UGCAUGU
